Source: PubChem BioAssay
MITF TRPM1 HTS – MITF TRPM1 promoter activation in melanoma cells; SK-MEL-5 TRPM1-promoter luciferase, 24 h; % of positive control, neutral wells = 0; activation, % at 12.5 µM; 300,000 tested, 0.75% active;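 active = mean activation of at least 80% with every replicate also reaching 80%; inconclusive = mean reaches 80% but some replicate falls short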;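 also: 0% = neutral control wells and 100% = parthenolide positive control wells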
esBAF inh – blocks esBAF chromatin remodeling in mouse ES cells; Bmi1-luciferase knock-in reporter, 24 h; 100% = twice the neutral-well signal; reporter increase, % at 12.5 µM; 350,000 tested, 2% active; AID 602393; in the data active = activation above about 40%; inconclusive = no clear call, values can overlap the other calls;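 also: 0% = median of the plate's neutral control wells and 100% = double that signal; a rise in the Bmi1 reporter signal indicates esBAF inhibition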
rRNA inh HTS – selective bacterial rRNA inhibition in E. coli. E. coli WT GFP vs humanized-ribosome RFP mutants, fluorescence, 24 h; hits give low values; DMSO median 0, no signal -100. GFP signal change (wild-type ribosome), % (no concentration beside the values). 350,000 tested, 1.6% active. AID 720706;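 active = significant combined selectivity score with lowered wild-type GFP, culture density cut under 30%, mutant RFP and density less affected; inactive = any of these conditions unmet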
Wnt bcat act – activators of Wnt/beta-catenin signaling. 300,000 tested, 1.2% active. activation, % at 9.35 µM. Wnt/beta-catenin reporter cell assay, activator, plate reader; in the data active = activation above about 30%, passing the limit was not always enough; inconclusive = no clear call, values can overlap the other calls;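 also: 0% = neutral control wells and 100% = positive control wells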
AF4-AF9 inh – MLL-AF4/AF9 protein interaction inhibition. P42568. AID 651704. AlphaScreen, biotin-AF4 peptide binding to FLAG-AF9. 350,000 tested, 0.47% active. inhibition, % at 10 µM;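 active = every replicate reaching a set inhibition limit, whatever the replicate mean, cut at about 25% in these data; inconclusive = mean inhibition reaches that limit but some replicates miss it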;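 also: 0% = plate neutral control median and 100% = total signal loss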
Target sequence (P42568 whole entry, looked up): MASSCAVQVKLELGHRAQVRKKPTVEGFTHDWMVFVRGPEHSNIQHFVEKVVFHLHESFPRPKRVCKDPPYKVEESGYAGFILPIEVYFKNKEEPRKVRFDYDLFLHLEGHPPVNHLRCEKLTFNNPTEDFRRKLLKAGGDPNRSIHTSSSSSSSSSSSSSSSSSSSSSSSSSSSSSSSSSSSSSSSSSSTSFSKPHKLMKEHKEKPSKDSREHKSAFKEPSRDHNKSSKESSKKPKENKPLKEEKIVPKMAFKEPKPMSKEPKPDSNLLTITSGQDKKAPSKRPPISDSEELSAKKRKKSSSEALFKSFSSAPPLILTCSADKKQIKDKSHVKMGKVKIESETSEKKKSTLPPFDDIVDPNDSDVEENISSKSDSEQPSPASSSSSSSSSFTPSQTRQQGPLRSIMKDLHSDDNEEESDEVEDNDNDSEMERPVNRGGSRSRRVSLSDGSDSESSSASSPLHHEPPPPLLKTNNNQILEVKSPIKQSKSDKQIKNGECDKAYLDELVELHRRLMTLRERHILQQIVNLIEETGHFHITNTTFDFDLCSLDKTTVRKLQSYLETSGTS
An asterisk follows results filed as active; ? = inconclusive; . = no result shown. Hits are enriched below; roughly 3.7% of the tested compounds scored in any of these assays.

SMILES	MITF TRPM1 HTS	esBAF inh	rRNA inh HTS	Wnt bcat act	AF4-AF9 inh
COc1ccc(COC[C@]23NC(=O)N[C@H](c4ccccc4O2)[C@H]3CO)cc1	.	.	.	.	26*
Cc1oc(-c2ccc(Cl)cc2)nc1CN1CCCC(C(=O)NCc2cccnc2)C1 (stereo not drawn)	.	-4	.	.	.
C[C@H](CO)N1C[C@H](C)[C@H](CN(C)Cc2ccc(C(F)(F)F)cc2)OCCCC[C@H](C)Oc2ccc(N(C)C)cc2C1=O	.	-2	-10	.	32*
C[C@H]1CN([C@@H](C)CO)S(=O)(=O)c2ccc(/C=C/c3ccccc3)cc2O[C@H]1CN(C)CC1CC1	.	-9	2	.	29*
O=C(NN=C1CCCC1)c1n[nH]c2c1CCCC2	16	.	6	54*	-3
COc1ccc(-c2cc(C(=O)NCCCN3CCOCC3)c3cc(C(C)C)ccc3n2)cc1	21	2	-4	0	3
OC(CNCC1COc2ccccc2O1)COc1ccc(Cl)cc1 (stereo not drawn)	8	-6	-20	0	4
Cc1c(-n2c(SCC(C)C)nc3ccccc3c2=O)c(=O)n(-c2ccccc2)n1C	3	.	-26*	-2	-3
C[C@H](CO)N1C[C@H](C)[C@@H](CN(C)Cc2ccc3c(c2)OCO3)Oc2ccc(NS(=O)(=O)c3ccc(Cl)cc3)cc2CC1=O	.	2	-55	.	5
CCCCNS(=O)(=O)c1ccc2nc(SCC(=O)c3ccccc3OC)[nH]c2c1	-15	3	-45*	-2	9
NC(=O)CC(NC(=O)Cc1ccc(Cl)cc1)c1ccc(NC2CCCCCC2)c([N+](=O)[O-])c1 (stereo not drawn)	7	-5	.	-7	.
C=CCn1c(SCC(=O)c2ccc(O)c(O)c2)nnc1-c1cccc(C)c1	-1	1	-27*	-5	-3
CCCCc1ccc(NC(=O)CC(C)C)cc1	62	48*	-20	-10	-1
COc1ccc(CNC(=O)c2ccc(C(C)(C)C)cc2)cc1	102*	.	4	6	-1
C=CCN(CC=C)c1nc2ccccc2nc1C(C#N)C(=O)OCCOC (stereo not drawn)	.	-1	.	-1	.
Cc1oc2c(CN3CCOCC3)c(O)ccc2c(=O)c1-c1ccccc1	5	-7	-24*	-2	2
CCCC(=O)Nc1ccc2c(c1)OC[C@@H](C)N(C(=O)c1ccccc1F)C[C@@H](C)[C@@H](OC)CN(C)C2=O	.	5	6	.	.
Cn1nc(-c2ccccc2)cc1NC(=O)Nc1ccc(F)cc1	.	13	-40*	7	-2
COc1cccc(-c2ccc3c(c2)O[C@H](CN(C)Cc2ccncc2)[C@@H](C)CN([C@H](C)CO)S3(=O)=O)c1	.	0	-19	.	2
CC1CCCC(C)N1C(=O)CSc1nc2ccccc2s1 (stereo not drawn)	.	75*	.	.	.
CCCOc1cccc(C(=O)N(Cc2ccccc2)C2CCS(=O)(=O)C2)c1 (stereo not drawn)	10	.	-3	-1	-1
CSCc1ccc(C(=O)N2CCCC(Nc3ccc4c(c3)OCCO4)C2)o1 (stereo not drawn)	6	4	1	-1	0
COc1ccc(C(=O)Nc2ccc3c(c2)OCCO3)cc1Br	.	48*	4	2	1
CCCCN(C)S(=O)(=O)c1ccc(C(=O)N=c2sc3cc(NC(C)=O)ccc3n2C)cc1	2	.	.	39*	.
CCCCC1CC(C)(C(=O)CSc2nc3ccccc3s2)OC1=O (stereo not drawn)	.	5	.	0	.
SMILES	MITF TRPM1 HTS	esBAF inh	rRNA inh HTS	Wnt bcat act	AF4-AF9 inh
Cc1ccccc1Nc1nc(N)nc(COC(=O)c2ccccc2)n1	83*	.	.	.	.
COc1ccccc1OCCNC(=O)c1ccc2c(c1)OCCO2	59	8	-2	52*	4
Cn1c(=O)c2c(-c3ccccc3)n(-c3ccccc3)cc2n(C)c1=O	.	-12	0	-2	3
Cc1cc(C)nc(N2CCCC(C(=O)NCC(c3ccccc3)c3ccccc3)C2)n1 (stereo not drawn)	.	7	.	7	.
COc1cccc(/C=N/Nc2nc(N3CCCC3)nc(N3CCCC3)n2)c1O	5	-1	-18*	-3	17
O=[N+]([O-])c1ccccc1-c1ccc(CN2CCN(c3ccccc3)CC2)o1	2	1	-36*	-2	4
c1ccc(CN2C[C@@H]3N[C@H](C2)C3c2ccc(-c3ccncc3)cc2)cc1 (stereo partly drawn)	.	.	1	.	8
CCCCN1C(=S)NC[C@@H]1Cc1cccc2ccccc12	32	59*	-49	12	-6
O=[N+]([O-])c1ccc(C[n+]2cc(-c3ccc(Cl)c(Cl)c3)n3c2CCCCC3)cc1	-3	.	-49*	1	.
CCCOc1ccc(C2C(C(=O)c3ccc(C)o3)=C(O)C(=O)N2CCN2CCOCC2)cc1OC (stereo not drawn)	.	-4	.	-2	.
Cn1c(/C(C#N)=C(\O)c2cccc(F)c2)nc2ccccc21	2	21	3	5	1
C/C(Cl)=C\CNC(C)c1ccccc1 (stereo not drawn)	-1	-8	.	.	.
O=C(Nc1ccc2nc(-c3ccc(Br)o3)[nH]c2c1)c1ccco1	38	65*	.	.	.
Cc1c(C(=O)C(=O)NCCc2ccc(S(N)(=O)=O)cc2)c2ccccc2n1C	-2	6	9	-1	-6
CCC(=O)N(CC)c1nc(-c2ccc(OC)cc2)cs1	72	72*	.	26	.
COc1ccc2c3c(n(C)c2c1)[C@H](CO)N(C(=O)c1ccccc1)CC31CN(Cc2ccccc2OC)C1	.	.	-2	.	45*
O=C(CSc1cccs1)Nc1ccc2ccccc2c1	.	60*	.	.	.
Oc1ccccc1C=NNc1nc2ccccc2s1	-4	51*	-7	4	7
COc1ccccc1CNC(=O)C[C@@H]1C[C@@H]2c3cc(NC(=O)CN(C)C)ccc3O[C@@H]2[C@@H](CO)O1	.	-4	3	.	-1
CC1Cc2ccccc2N1C(=O)CSc1nc2ccccc2s1 (stereo not drawn)	-5	.	-27	11	-4
COc1ccccc1C#Cc1ccc2c(c1)O[C@@H](CN(C)Cc1ccccc1)[C@@H](C)CN([C@@H](C)CO)S2(=O)=O	.	-1	0	.	0
CCCCCSc1nnc(N)s1	.	.	.	0	-1
Cc1ccc(S(=O)(=O)Oc2ccc(N3C(=O)C4C5CCC(C5)C4C3=O)cc2)cc1 (stereo not drawn)	10	.	15	-1	-1
COc1ccc(-c2c(-c3cc(OC)cc(OC)c3)n(C)c3ccc(Br)cc23)cc1	-2	4	1	1	2
N/C(CC(=O)Nc1ccc(F)c(Cl)c1)=N\OC(=O)c1cccs1	.	.	.	-1	0
SMILES	MITF TRPM1 HTS	esBAF inh	rRNA inh HTS	Wnt bcat act	AF4-AF9 inh
OC(c1ccccc1)c1nc(-c2cc3ccccc3o2)cs1 (stereo not drawn)	.	47*	-33	-1	-4
CCOc1ccc(Nc2nc(N)nc(CSC(=S)N3CCN(c4ccccc4)CC3)n2)cc1	.	1	3	-4	35*
O=C(CSc1nnc(-c2cccc(Br)c2)o1)N1CCNC1=O	88*	62*	3	-1	-14
O=C(COC(=O)c1ccccc1)NC12CC3CC(CC(C3)C1)C2	6	-6	19	-2	-1
Cc1cccc(NC(=O)c2sc3nc(-c4ccc(F)cc4)cn3c2C)n1	13	20	.	.	.
O=C(C1CC(=O)N(c2ccc3c(c2)OCCO3)C1)N1CCN(S(=O)(=O)c2ccccc2F)CC1 (stereo not drawn)	-4	-49	11	-10	1
